{"source": "the supplement of paper PMC6518042", "note": "A number with no mark means an inactive call."}
{"system": "Pectobacterium parmentieri SCC3193", "assay": "DuctApe activity index (growth/respiration on compound as sole nutrient source, blank-subtracted) (activity index (0-3)); higher = stronger utilization of the compound, active = 3 or more", "settings": "nutrient role (plate category): carbon", "experimental": "(§1)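 Biolog Phenotype Microarray plates PM1, PM2A (carbon), PM3 (nitrogen) and PM4 (phosphorus/sulfur) inoculated with P. parmentieri SCC3193 in M9-C minimal salts medium with Biolog dye A, and read in the OmniLog for 46 h. Each well was tested in triplicate and the experiment was run twice. DuctApe computed a blank-subtracted activity index (AV, 0-3) from the mean curves; growth is positive at AV >= 3 and negative at AV <= 2.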"}
{"smiles": "C/C(=C/C(=O)O)C(=O)O", "note": "[Citraconic acid]", "DuctApe activity index": 0}
{"smiles": "OC[C@H]1O[C@H](O[C@H]2O[C@H](CO)[C@@H](O)[C@H](O)[C@H]2O)[C@H](O)[C@@H](O)[C@@H]1O", "note": "[D-Trehalose]", "DuctApe activity index": "3 (active)"}
{"smiles": "O=P(O)(O)OC[C@H](O)CO", "note": "(racemic) [DL-a-Glycerol Phosphate]", "DuctApe activity index": "3 (active)"}
{"smiles": "Cc1cn([C@H]2C[C@H](O)[C@@H](CO)O2)c(=O)[nH]c1=O", "note": "[Thymidine]", "DuctApe activity index": 1}
{"smiles": "O=C(O)C[C@@H](O)C(=O)O", "note": "[D-Malic acid]", "DuctApe activity index": 0}
{"smiles": "O=C(O)[C@@H]1C[C@@H](O)CN1", "note": "[Hydroxy-L-Proline]", "DuctApe activity index": 0}
{"smiles": "O=P(O)(O)O[C@H]1O[C@H](CO)[C@@H](O)[C@H](O)[C@H]1O", "note": "[D-Glucose-1-Phosphate]", "DuctApe activity index": 0}
{"smiles": "OC[C@H]1O[C@H](OC[C@H]2O[C@H](O[C@H]3[C@H](O)[C@@H](O)[C@@H](O)O[C@@H]3CO)[C@H](O)[C@@H](O)[C@@H]2O[C@H]2O[C@H](CO)[C@@H](O)[C@H](O)[C@H]2O)[C@H](O)[C@@H](O)[C@@H]1O", "note": "[Glycogen]", "DuctApe activity index": 0}
{"smiles": "C[C@H](N)C(=O)O", "note": "[L-Alanine]", "DuctApe activity index": 0}
{"smiles": "CC(C)[C@H](N)C(=O)O", "note": "[L-Valine]", "DuctApe activity index": 0}
{"smiles": "O=c1ccn([C@@H]2O[C@H](CO)[C@@H](O)[C@H]2O)c(=O)[nH]1", "note": "[Uridine]", "DuctApe activity index": 1}
{"smiles": "O=C(O)[C@H](O)[C@@H](O)C(=O)O", "note": "[L-Tartaric acid]", "DuctApe activity index": 0}
{"smiles": "NC(=O)C[C@H](N)C(=O)O", "note": "[L-Asparagine]", "DuctApe activity index": "3 (active)"}
{"smiles": "O=C(O)[C@H]1OC(O)[C@H](O)[C@@H](O)[C@H]1O", "note": "(stereo partly drawn) [D-Galacturonic acid]", "DuctApe activity index": "3 (active)"}
{"smiles": "OC[C@@H](O)[C@H](O)[C@H](O)[C@@H](O)CO", "note": "[Dulcitol]", "DuctApe activity index": 0}
{"smiles": "CCCCCCCC/C=C\\CCCCCCCC(=O)OCCOCC(OCCO)C1OCC(OCCO)C1OCCO", "note": "(stereo unspecified) [Tween 80]", "DuctApe activity index": 0}
{"smiles": "CC(=O)N[C@@H](CCC(=O)O)C(=O)O", "note": "[N-Acetyl-L-Glutamic acid]", "DuctApe activity index": 0}
{"system": "Pectobacterium parmentieri SCC3193", "assay": "DuctApe activity index (growth/respiration on compound as sole nutrient source, blank-subtracted) (activity index (0-3)); higher = stronger utilization of the compound, active = 3 or more", "settings": "nutrient role (plate category): nitrogen", "experimental": "as §1"}
{"smiles": "OC[C@H]1O[C@@H](n2cnc3c(O)nc(O)nc32)[C@H](O)[C@@H]1O", "note": "[Xanthosine]", "DuctApe activity index": 0}
{"smiles": "O=C1NC(=O)C(=O)N1", "note": "[Parabanic acid]", "DuctApe activity index": 0}
{"smiles": "Cc1cn([C@H]2C[C@H](O)[C@@H](CO)O2)c(=O)[nH]c1=O", "note": "[Thymidine]", "DuctApe activity index": 0}
{"smiles": "Nc1cc[nH]c(=O)n1", "note": "[Cytosine]", "DuctApe activity index": 0}
{"smiles": "NC=O", "note": "[Formamide]", "DuctApe activity index": 0}
{"smiles": "NCCCCCC(=O)O", "note": "[e-Amino-N-Caproic acid]", "DuctApe activity index": 0}
{"smiles": "C[C@H](N)C(=O)O", "note": "[L-Alanine]", "DuctApe activity index": 0}
{"smiles": "Cc1c[nH]c(=O)[nH]c1=O", "note": "[Thymine]", "DuctApe activity index": 0}
{"smiles": "CC(C)[C@H](N)C(=O)O", "note": "[L-Valine]", "DuctApe activity index": 0}
{"smiles": "O=c1ccn([C@@H]2O[C@H](CO)[C@@H](O)[C@H]2O)c(=O)[nH]1", "note": "[Uridine]", "DuctApe activity index": 0}
{"smiles": "NCCCC[C@@H](N)C(=O)O", "note": "[D-Lysine]", "DuctApe activity index": 0}
{"smiles": "NC(=O)C[C@H](N)C(=O)O", "note": "[L-Asparagine]", "DuctApe activity index": 2}
{"smiles": "Nc1nc2[nH]cnc2c(=O)[nH]1", "note": "[Guanine]", "DuctApe activity index": 0}
{"smiles": "CC(=O)N[C@@H](CCC(=O)O)C(=O)O", "note": "[N-Acetyl-L-Glutamic acid]", "DuctApe activity index": 0}
{"system": "Pectobacterium parmentieri SCC3193", "assay": "DuctApe activity index (growth/respiration on compound as sole nutrient source, blank-subtracted) (activity index (0-3)); higher = stronger utilization of the compound, active = 3 or more", "settings": "nutrient role (plate category): phosphate & sulphur", "experimental": "as §1"}
{"smiles": "Nc1ccn([C@@H]2O[C@H](CO)[C@@H](OP(=O)(O)O)[C@H]2O)c(=O)n1", "note": "[Cytidine 3`-Monophosphate]", "DuctApe activity index": 2}
{"smiles": "O=P(O)(O)OC[C@H](O)CO", "note": "(racemic) [DL-a-Glycerol Phosphate]", "DuctApe activity index": 1}
{"smiles": "O=C(O)COP(=O)(O)O", "note": "[Phospho-Glycolic acid]", "DuctApe activity index": 1}
{"smiles": "CC(=O)N[C@@H](CS)C(=O)O", "note": "[N-Acetyl-L-Cysteine]", "DuctApe activity index": 1}
{"smiles": "O=P(O)(O)O[C@H]1O[C@H](CO)[C@@H](O)[C@H](O)[C@H]1O", "note": "[D-Glucose-1-Phosphate]", "DuctApe activity index": 1}
{"smiles": "C[N+](C)(C)CCOP(=O)(O)O", "note": "[Phosphoryl Choline]", "DuctApe activity index": 1}
{"smiles": "OC[C@H]1O[C@@H](S)[C@H](O)[C@@H](O)[C@@H]1O", "note": "[1-Thio-b-D-Glucose]", "DuctApe activity index": 0}
{"smiles": "O=S(=O)(O)SSS(=O)(=O)O", "note": "[Tetrathionate]", "DuctApe activity index": 1}
{"smiles": "NCCS", "note": "[Cysteamine]", "DuctApe activity index": 1}
{"smiles": "CCCCS(=O)(=O)O", "note": "[Butane Sulfonic acid]", "DuctApe activity index": 1}
